The results in this text go back to PubChem BioAssay.

Assay [1] deals with Aerobactin synthetase IucA (Klebsiella pneumoniae). Kind of assay: inhibition of K. pneumoniae IucA enzyme – biochemical, Tocris library, absorbance (AID 1345561; call rule not given here;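 also: 100% = enzyme without compound and 0% = no enzyme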). The settings on record: purified IucA enzyme assay, absorbance (OD) read-out; stronger effect = lower value;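 tested at 8 µM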.
Assay [2] in a line: viability loss in pontine glioma line – cell-based, SU-DIPG-XIII, MIPE4.0, CellTiter-Glo, qHTS, dose response (AID 1347061; cut-off not given, nearly all actives have AC50 up to about 37 µM;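 also: cells exposed to compound for 48 hours before readout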). The settings on record: CellTiter-Glo ATP luminescence. Background: Cellular ATP, detected with luciferase, serves as a proxy for viable cell number.
Assay [3] can be described thus: viability loss in pontine glioma line – cell-based, JHH-DIPG-1, MIPE4.0, CellTiter-Glo, qHTS, dose response (AID 1347062; cut-off not given, nearly all actives have AC50 up to about 27 µM). The settings on record: JHH-DIPG-1 viability, CellTiter-Glo ATP luminescence.
Assay [4] is described as follows: viability loss with induced miR-34 in A549 – imaging, A549 dox-inducible miR-34, nuclei and caspase counts, primary screen (AID 1347080;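 active = compounds whose cell count with miR-34 switched on is under 0.7 times the count with it off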). The settings on record: A549 miR-34 inducible, Hoechst nuclei count, 48 h.
Assay [5] can be described thus: compounds altering HSF1 focus formation in cells – imaging, Selleck Cancer Library (AID 1347162; in the data active = plate-normalised HSF1 focus index below about 0.46). The settings on record: human cells, HSF1 nuclear foci imaging, at 10 µM; SSMD: measured here: HSF1 foci SSMD mean; cell count: measured here: cell number; plate-normalised HSF1 focus index: stronger effect = lower value.
A short description of assay [6]: drug combination growth inhibition, ovarian cancer – cell-based, oncology-focused library, rucaparib conditional, profiling panel (AID 1508598). The settings on record: patient-derived ovarian cancer cells, CellTiter-Glo viability, 144 h, stronger effect = lower value.
The nature of assay [7]: galactose survival enhancers in mitochondrial complex I cybrids – cell-based, galactose medium, ATP luminescence, primary screen (AID 1645843;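 active = z-score of at least 1.8 in each of two replicates, scored against plate mean and spread of sample wells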;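 also: positive z means more ATP and so rescue of galactose-driven cybrid death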). The settings on record: complex I mutant cybrid cells, 72 h, stronger effect = higher value.
Assay [8] is described as follows: compounds altering circadian rhythm period length – cell-based, LOPAC library, luminescence reporter (AID 2774; call rule not given here;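 also: values are relative to mean of DMSO wells on each plate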). The settings on record: circadian reporter cells, at 7 µM, actives lie on both sides.
In assay [9] the test system is Hepatitis C virus NS3 helicase. As to the kind of experiment: blockers of NS3h binding to ssDNA – biochemical, fluorescence polarization, LOPAC1280 library, primary screen (AID 687035; in the data active = inhibition above about 37%). The settings on record: Purified HCV NS3 helicase, Cy5-dT15 ssDNA binding fluorescence polarization; stronger effect = higher value; concentration not given here.
Assay [10] in a line: compounds altering Cy5-DNA-NS3h complex signal – biochemical, LOPAC1280, artefact control for HCV NS3 helicase inhibitor project (AID 687037; call rule not given here). The settings on record: Cy5-DNA-NS3h complex fluorescence interference counterscreen.
A short description of assay [11]: blockers of cellular phospholipid synthesis – cell-based, LOPAC library, screen 4, primary screen (AID 1347384; call rule not given here). The settings on record: animal cells, phospholipid biosynthesis inhibition screen; at 10 µM.
The nature of assay [12]: P. berghei load reduction in hepatocytes – cell-based, HepG2, luciferase luminescence, HepG2 viability, primary screen (AID 624349; in the data active = parasite load remaining mostly below about 12%, no sharp cut-off; inactive = mostly above about 10%;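 also: 100% = mean of DMSO negative control wells on the same plate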). The settings on record: P. berghei liver stage in HepG2, luciferase luminescence, concentration not given here; parasite load remaining: stronger effect = lower value; viability: measured here: HepG2 viability without parasites.
Assay [13] is described as follows: growth inhibition of DIPG cells – cell-based, MIPE5.0 library, qHTS (AID 1347068; cut-off not given, nearly all actives have IC50 up to about 30 µM). The settings on record: SU-DIPG-XXV viability. For orientation: In qHTS, concentration-response curves come from the screen itself.
[14] abbreviates: stronger effect = lower value, cell number ratio, induced over uninduced.
Setting [15] is: measured here: relative caspase fold change +Dox/-Dox.
Setting [16] is: measured here: total cells with miR-34 induction, stronger effect = lower value.
[17] abbreviates: measured here: total cells without miR-34 induction.

“And” between values parts separate entries of the source, which are not always exact repeats. Equal values may be shown once. Results filed as inconclusive are left out. The source made the active and inactive calls.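 The calls were made as follows, unless noted: active = normalized viability below 100% at a tested concentration; inactive = the rest.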

Usually remaining activity stands for the signal under treatment as a percentage of the control signal. Broadly, the viability is a read-out of living cells in per cent, often relative to untreated cells. `CC(C)c1onc(-c2c(Cl)cccc2Cl)c1COc1ccc(/C=C/c2cccc(C(=O)O)c2)c(Cl)c1`: the remaining activity in assay [1] is 99.1% (inactive). Further, the molecule was called inactive in assay [2] and in assay [3]. Besides, the fold change in assay [4] (setting [14]) is 0.989 (inactive); in [4] (setting [15]) it was 1.32. The cell count in assay [4] (setting [16]) is 5590; in assay [4] (setting [17]) it was 5650; in assay [5], 6870. Besides, in assay [5], the SSMD was 2.06. Further, the plate-normalised HSF1 focus index in assay [5] was 1.11 (inactive). For the same molecule, the viability in assay [6] (at 0.000305 µM, OCI-C5x cells, with rucaparib 10 µM, 100% = cells with rucaparib alone) is 95.7% (active); in assay [6] (at 0.000305 µM, OCI-C5x cells, without rucaparib), 107% (inactive); in [6] (at 0.000305 µM, OCI-P5x cells, with rucaparib 20 µM, 100% = cells with rucaparib alone), 90.8% (active); in assay [6] (at 0.000305 µM, OCI-P5x cells, without rucaparib), 87.3% (active); in assay [6] (at 0.00122 µM, OCI-C5x cells, with rucaparib 10 µM, 100% = cells with rucaparib alone), 107% (inactive); in assay [6] (at 0.00122 µM, OCI-C5x cells, without rucaparib) it was 97.6% (active). Also, the viability in assay [6] (at 0.00122 µM, OCI-P5x cells, with rucaparib 20 µM, 100% = cells with rucaparib alone) is 99.3% (active); in [6] (at 0.00122 µM, OCI-P5x cells, without rucaparib), 89.4% (active); in [6] (at 0.00488 µM, OCI-C5x cells, with rucaparib 10 µM, 100% = cells with rucaparib alone), 103% (inactive); in assay [6] (at 0.00488 µM, OCI-C5x cells, without rucaparib), 97.6% (active); in [6] (at 0.00488 µM, OCI-P5x cells, with rucaparib 20 µM, 100% = cells with rucaparib alone), 102% (inactive); in assay [6] (at 0.00488 µM, OCI-P5x cells, without rucaparib) it was 91.9% (active). The viability in assay [6] (at 0.0195 µM, OCI-C5x cells, with rucaparib 10 µM, 100% = cells with rucaparib alone) was 101% (inactive); in assay [6] (at 0.0195 µM, OCI-C5x cells, without rucaparib), 98.1% (active); in assay [6] (at 0.0195 µM, OCI-P5x cells, with rucaparib 20 µM, 100% = cells with rucaparib alone), 100% (inactive); in assay [6] (at 0.0195 µM, OCI-P5x cells, without rucaparib), 98.8% (active); in assay [6] (at 0.0781 µM, OCI-C5x cells, with rucaparib 10 µM, 100% = cells with rucaparib alone), 99.7% (active); in assay [6] (at 0.0781 µM, OCI-C5x cells, without rucaparib) it was 105% (inactive). In addition, the viability is 104% (inactive) in assay [6] (at 0.0781 µM, OCI-P5x cells, with rucaparib 20 µM, 100% = cells with rucaparib alone); 97.9% (active) in [6] (at 0.0781 µM, OCI-P5x cells, without rucaparib); 97.6% (active) in [6] (at 0.313 µM, OCI-C5x cells, with rucaparib 10 µM, 100% = cells with rucaparib alone); 97.8% (active) in assay [6] (at 0.313 µM, OCI-C5x cells, without rucaparib); 106% (inactive) in assay [6] (at 0.313 µM, OCI-P5x cells, with rucaparib 20 µM, 100% = cells with rucaparib alone); 100% (inactive) in [6] (at 0.313 µM, OCI-P5x cells, without rucaparib). Besides, the viability in [6] (at 1.25 µM, OCI-C5x cells, with rucaparib 10 µM, 100% = cells with rucaparib alone) was 102% (inactive); in [6] (at 1.25 µM, OCI-C5x cells, without rucaparib), 97.1% (active); in [6] (at 1.25 µM, OCI-P5x cells, with rucaparib 20 µM, 100% = cells with rucaparib alone), 103% (inactive); in [6] (at 1.25 µM, OCI-P5x cells, without rucaparib), 101% (inactive); in [6] (at 5 µM, OCI-C5x cells, with rucaparib 10 µM, 100% = cells with rucaparib alone), 76.1% (active); in assay [6] (at 5 µM, OCI-C5x cells, without rucaparib), 89.5% (active). The viability is 99.6% (active) in [6] (at 5 µM, OCI-P5x cells, with rucaparib 20 µM, 100% = cells with rucaparib alone) and 98.8% (active) in assay [6] (at 5 µM, OCI-P5x cells, without rucaparib). Moreover, the z-score in assay [7] is -0.665 (inactive).
The term inhibition denotes the change of the read-out against control, counted positive when it falls. With `COc1cc2c(cc1O)CC[C@@H]1[C@@H]2CC[C@]2(C)[C@@H](O)CC[C@@H]12`, the period change in [8] is -1.4 h (active). Further, the inhibition in assay [9] was -1% (inactive). Also, in assay [10], the fluorescence ratio (interference) was 1 (inactive). Also, in [1], the remaining activity was 112% (inactive). The fold change in assay [4] (setting [14]) is 1.15 (inactive) and 1.13 (inactive); in assay [4] (setting [15]) it was 0.815 and 0.616. Also, the cell count in assay [4] (setting [16]) was 2600 and 1620; in assay [4] (setting [17]), 2270 and 1440; in assay [5] it was 7300. The SSMD in assay [5] amounted to 1.78. In assay [5], the plate-normalised HSF1 focus index was 1.07 (inactive). Further, the call in assay [11] was inactive. Moreover, the z-score in assay [7] is 0.06 (inactive) and 0.18 (inactive).
As for `COc1cc(SC)ccc1C(=O)N1CCC(Cc2ccccc2)CC1`, the parasite load remaining in assay [12] was 38.9% (inactive). Further, the viability in assay [12] turned out to be 67%. For the same molecule, the inhibition in assay [9] is 1% (inactive). The fluorescence ratio (interference) in assay [10] is 1 (inactive). Further, the remaining activity in assay [1] was 78.3% (inactive). Besides, the molecule was called inactive in assay [13] and in [11]. Besides, the fold change in assay [4] (setting [14]) is 1.03 (inactive) and 0.864 (inactive); in assay [4] (setting [15]), 0.962 and 1.6. The cell count in assay [4] (setting [16]) was 7280 and 6350; in [4] (setting [17]), 7040 and 7350. Besides, the z-score in assay [7] is -0.91 (inactive) and -0.635 (inactive).
As to `CN(CCOc1ccc(-c2ccc3c(c2)OCO3)cc1C(C)(C)C)CC(=O)O`, the remaining activity in assay [1] was 102% (inactive). Also, in assay [13], the outcome was inactive. In addition, the values for the fold change in assay [4] (setting [14]) and in [4] (setting [15]) were 0.865 (inactive) and 1.03, respectively. Moreover, the cell count in [4] (setting [16]) came to 7520; in [4] (setting [17]), 8690. Further, the z-score in [7] was -0.035 (inactive).
